MLLE-PAM2 inh: inhibitors of microRNA-mediated deadenylation, human PABP1 MLLE binding. P11940. GST-MLLE / FITC-PAM2 fluorescence polarization. inhibition, % at 20 µM. 360,000 compounds, 0.36% hits. AID 588489; in the data active = inhibition above about 35%, passing the limit was not always enough;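 also: plate controls were DMSO wells with GST-MLLE for no effect and wells lacking GST-MLLE protein for full effect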
Target sequence (P11940 whole entry, looked up): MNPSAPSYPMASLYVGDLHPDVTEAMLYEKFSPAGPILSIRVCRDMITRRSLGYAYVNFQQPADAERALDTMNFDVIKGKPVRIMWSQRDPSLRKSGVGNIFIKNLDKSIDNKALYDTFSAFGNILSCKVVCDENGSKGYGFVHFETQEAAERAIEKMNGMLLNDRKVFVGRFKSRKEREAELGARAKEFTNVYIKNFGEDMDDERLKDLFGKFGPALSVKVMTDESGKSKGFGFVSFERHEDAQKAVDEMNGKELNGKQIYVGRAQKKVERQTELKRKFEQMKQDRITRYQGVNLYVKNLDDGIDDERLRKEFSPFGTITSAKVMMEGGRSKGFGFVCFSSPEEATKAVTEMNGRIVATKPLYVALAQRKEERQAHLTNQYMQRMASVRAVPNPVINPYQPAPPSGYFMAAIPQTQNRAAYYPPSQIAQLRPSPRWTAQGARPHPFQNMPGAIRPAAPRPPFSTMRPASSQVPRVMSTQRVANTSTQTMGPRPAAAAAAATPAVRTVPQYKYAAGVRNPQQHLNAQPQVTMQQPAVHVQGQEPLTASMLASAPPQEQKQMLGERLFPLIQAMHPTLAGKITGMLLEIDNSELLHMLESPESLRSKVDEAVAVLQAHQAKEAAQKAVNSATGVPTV
PABP polyA inh: PABP-poly(A) binding inhibition | P11940 | PABP-poly(A) RNA binding, fluorescence polarization | calls only at 35 µM | 290,000 compounds, 1% hits;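 also: calls also rest on retests at 20 µM and on dose response follow-up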
EBV gp42 block: blocks Epstein-Barr virus glycoprotein 42 binding; 220,000 compounds, 0.42% hits; inhibition, % (tested at 21.74 µM); Q1HVG2; Fluorescence polarization binding assay, mP read-out; in the data active = inhibition above about 50%
eIF4E-4G inh: eIF4E/eIF4G interaction inhibition in translation initiation | P63073+Q04637 | TR-FRET eIF4E-eIF4GI(517-606) binding, 2 h | inhibition, % at 21.7 µM | 220,000 compounds, 0.37% hits | AID 782;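 active = inhibition above about 30%, limit read from the data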;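 also: 0% = full FRET control wells and 100% = background wells lacking eIF4GI fragment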
eIF4H FP inh: inhibitors of RNA binding by human eIF4H. Q15056. eIF4H fluorescence polarization binding assay. inhibition, % at 35 µM. 290,000 compounds, 0.94% hits. AID 2012;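 also: calls also rest on retests at 20 µM and on dose response follow-up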
* marks the source's active call; other numbers are inactive results; i = inactive; u = inconclusive; x = no result given; + = active, no number; ! = not active in a repeat; [ ] = another dose, or the depositor's remark. Shown are actives, neighbours in structure and some others; about 1.7% of the full set was active somewhere. Unless noted, no rule for the calls is given here.

SMILES	MLLE-PAM2 inh	PABP polyA inh	EBV gp42 block	eIF4E-4G inh	eIF4H FP inh
O=C(N/N=C/c1ccc(N2CCCCC2)o1)c1ccccc1[N+](=O)[O-]	-7	i	-17	2	15
CC(C)c1nnc(NC(=O)Cc2cccs2)s1	0	i	-9	2	7
CC12CCC(C(NC(=S)NN)C1=O)C2(C)C (configuration not stated)	-64	x	x	x	x
O=[N+]([O-])c1cccc(C2CC(c3ccccc3)=NN2c2ccccc2)c1 (configuration not stated)	-16	i	x	x	-12
CCOC(=O)C1=C(C)Nc2sc(C(=O)c3ccc(F)cc3)c(N)c2C1c1ccc(C(=O)OC)cc1 (configuration not stated)	9	i	-32	-1	-6
O=C(c1ccccc1)c1ccc2nc(-c3ccco3)c(-c3ccco3)nc2c1	2	i	11	24	96
CC(=O)N1CCc2cc(S(=O)(=O)C(C)CC(=O)Nc3ccc(OC(F)(F)F)cc3)ccc21 (configuration not stated)	-6	x	x	x	x
COc1ccc2oc(=O)c(C(=O)OCc3ccccc3)cc2c1	43*	i	x	x	-4
CC(C)c1cc(=O)oc2c3c4c(cc12)CCCN4CCC3	-8	i	51*	10	14
COC(=O)C1(CC2CC(c3ccccc3)=NO2)CCN(C(=O)OC(C)(C)C)CC1 (configuration not stated)	-2	x	x	x	x
O=C(CSc1n[nH]c(-c2ccccc2)n1)NC(=O)NCc1ccco1	-18	i	-1	0	47*
Clc1ccc(N=c2ssnc2Cl)nc1	-28	i	-20	9	17
CCOc1ccc2[nH]c(=O)c(CN(Cc3nnnn3Cc3ccco3)C3CCCCC3)cc2c1	29	+	-12	0	57*
CC1(c2ccc3noc(-c4ccc(F)cc4)c3c2)OCCO1	68*	i	86*	-2	11
Cc1cccc(C)c1OCC(C)N (configuration not stated)	14	i	0	85*	4
O=C(Nc1nc(-c2ccncc2)cs1)c1ccco1	-17	i	10	-15	84*
Cc1ccc(OCC(=O)Nc2ccc3c(c2)C(=O)NC3=O)cc1	16	i	x	x	-2
Cc1ccccc1NC(=O)CN1C(=O)S/C(=C\c2ccc(-c3cccc(C(=O)O)c3C)o2)C1=O	7	i	-22	2	75
COc1cc(CC(=O)OCC(=O)c2ccc(F)cc2)cc(OC)c1OC	8	x	x	x	x
CCOC(=O)C(C)Sc1nnc(Cc2cc(=O)[nH]c(=O)[nH]2)n1-c1ccc(Cl)cc1 (configuration not stated)	45*	i	-9	8	2
CCOc1cc(C(=S)N2CCCC2)ccc1O	28	i	x	x	7
O=C(NCCO)c1ccc2nc(-c3ccco3)c(-c3ccco3)nc2c1	40*	+	-4	6	87*
Cc1c(C(=O)Nc2ccc(Cl)cc2)c2ccccn2c1CCc1ccncc1	-38	i	-14	-6	12
COc1ccc(CCNC(=O)Cn2cnc3ccccc3c2=O)cc1OC	-13	i	-7	0	-1
CCN(CC)c1ccc2c(c1)oc(=O)c1c(Cl)cc(=O)oc12	9	u	54*	6	u
SMILES	MLLE-PAM2 inh	PABP polyA inh	EBV gp42 block	eIF4E-4G inh	eIF4H FP inh
Cc1c(/C=C2\SC(=Nc3cccc(C(=O)O)c3)NC2=O)c2ccccc2n1C	-174	+	-75	0	0
Cc1sc(NC(=O)Cn2nc(C(F)(F)F)cc2C)c(C(=O)OC(C)C)c1C	3	i	-22	31*	5
O=C(c1ccco1)[C@@H]1[C@@H]2C(=O)N(c3ccc(Br)cc3)C(=O)[C@@H]2C2c3ccccc3C=CN21 (some centres not stated)	21	i	x	x	55
CCCCCc1c2c(cc(O)c1C(=O)O)OC(=O)c1c(cc(OC)cc1C(=O)CCCC)O2	-6	+	-5	6	62
COc1ccc(C2CC(c3ccccc3)=NN2C(=O)CCCC(=O)O)cc1 (configuration not stated)	8	i	x	x	-3
CC(C)C1OC2c3cccc4cccc(c34)C2N1c1ccccc1 (configuration not stated)	44*	i	-15	-1	105
COc1cccc2c(=O)c3c([nH]c12)OC(C)(C)C3	3	x	x	x	x
CC(=O)NC(=S)Nc1ccc(NC(=O)c2cccnc2Cl)cc1	13	i	-12	-10	2
Cc1cc(C)cc(-n2cccc2/C=C2/C(=N)N3C(=NC2=O)SN=C3S(C)(=O)=O)c1	-36	+	4	13	29*
O=C(O)CCCN1C(=O)/C(=C\c2ccco2)SC1=S	26	+	-2	0	100*
CNC(=S)N/N=C/c1ccc(-c2ccc(Cl)c([N+](=O)[O-])c2)o1	22	i	-2	1	-4
COc1cc(OC)cc(C(=O)c2c(C)c(C#N)c3ccccn23)c1	-1	i	x	x	4
CCN(CC)Cc1c(O)c(Cl)cc2c(C)cc(=O)oc12	41*	i	44	10	u
C=CCN1CCN(C(=O)c2c(-c3ccccc3)noc2C)CC1	-1	i	x	x	-1
CC(C)(Oc1ccc(Cl)cc1)C(=O)OCC(=O)NCCc1ccccc1	12	i	x	x	-9
O=C(N/N=C/C=C\c1ccco1)c1cccnc1	2	+	-12	-2	62*
CC1CC=C2C(C#N)=C(N)C(C#N)(C#N)C(c3cccs3)C2C1 (configuration not stated)	80	+	52*	5	123*
CCCc1nc2c([nH]1)c(=O)n(C)c(=O)n2C	3	i	-2	-1	0
CCSc1nc2sc3c(c2c(=O)[nH]1)CCCC3	-2	i	66*	-3	-7
CCNc1nc(NC(C)C)nc(Oc2ccc(=O)n(C)n2)n1	-9	i	0	65*	2
COc1ccc(-c2ccc(CCC(=O)O)n2NC(N)=O)cc1	4	i	-10	-1	-5
CCC1C2CN(C(C)=O)CC=C2C(C#N)=C(N)C1(C#N)C#N (configuration not stated)	18	i	-6	5	14
COC(=O)c1ccccc1CSc1nsc(/C=C/N(C)C)c1C#N	-75	+	x	x	60
CCCN1C(=O)/C(=c2\sc3nc(=O)c(Cc4ccc(C)cc4)nn3c2=O)c2ccccc21	35	i	-8	2	3
O=C(COC(=O)CCc1nc2ccccc2s1)NC(=O)NCc1ccco1	12	i	-5	2	12
CN1CCCc2cc(C=O)ccc21	-8	i	-6	3	-4
CC1=NN(CCC#N)C(=O)/C1=C/c1ccc(N(C)C)cc1	-84	i	-82	-2	77*
CCOC(=O)C1=C(C(C)=O)C(c2cccnc2)C(C#N)=C(N)O1 (configuration not stated)	20	+	-8	0	55*

Bioassay records as filed in PubChem.
